Values joined by “and” are separate entries in the source; they are usually repeats but may differ in a detail not shown here. Equal entries are not always repeated. In all, about 260,000 compounds went through this assay and about 1,500 (0.58%) were called active. Not shown: some 5% with an inconclusive outcome.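 Rule for the calls: active = inhibition above a set limit at one or more doses, reproduced on every date tested; inconclusive = results disagree between test dates, or hit never tested in dose response; inactive = the rest.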 A selection follows. Potency and affinity values are given separately.
target: Virion infectivity factor (Human immunodeficiency virus type 1 group M subtype B (isolate BH10)) + Virion infectivity factor (Human immunodeficiency virus type 1 group M subtype B (isolate BRU/LAI)) + Virion infectivity factor (Human immunodeficiency virus type 1 group M subtype B (isolate PCV12)) + Virion infectivity factor (Human immunodeficiency virus type 1 group M subtype B (isolate HXB2)) + DNA dC->dU-editing enzyme APOBEC-3G (Homo sapiens) (UniProt P69720+P69721+P69722+P69723+Q9HC16); experiment: inhibitors of Vif binding to APOBEC3G peptide, primary screen, biochemical, TR-FRET, GST-Vif 1-94, biotin-A3G peptide, dose response retest (AID 1117319); details: stronger effect = higher value;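 note: Vif residues 1-94 fused to GST binding biotinylated APOBEC3G peptide 110-148; 0% = full assay without inhibitor and 100% = GST in place of GST-Vif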

inhibition, inactive:
COC(=O)c1cccc(NC(=O)CSCc2ccccc2)c1 6.61%, O=C(Nc1ccsc1C(=O)N1CCCC1)c1ccccc1 -3.04%, CCOc1cccc(C2C(C#N)=C(N)Oc3cc(C)n(Cc4ccccn4)c(=O)c32)c1OCC (centres undefined) 14.3%, CCOC(=O)c1nn(-c2ccc(C)cc2)c(=O)cc1OCC(=O)Nc1cccc(C)c1 -4.53%, COC(=O)c1c(NC(=O)c2ccco2)sc2c1CC(C)(C)NC2(C)C -5.88%, CN(c1ccccc1)P(=O)(N(C)c1ccccc1)N(C)c1ccccc1 -2.89%, CCCCNC(=O)CCn1nc(-c2ccccc2)c2ccccc2c1=O -4.86%, COc1ccc(-c2cc(-c3n[nH]c(=S)n3-c3cccc4ccccc34)[nH]n2)cc1 32.6%, Cc1nc2ccccn2c1-c1csc(NCc2ccco2)n1 5.14%, Cc1ccn2c(-c3csc(NCc4ccco4)n3)c(C)nc2c1 16.9%, CC(=O)Oc1ccccc1/C=C1\CCOC1=O 13.1%, O=C(NCCN1C(=O)S/C(=C\c2ccc(Cl)c(Cl)c2)C1=O)c1cnccn1 20.5%, O=C(c1cc([N+](=O)[O-])ccc1N1CCOCC1)N1CCN(c2ccc([N+](=O)[O-])cc2)CC1 11.3%, COc1ccccc1CNC(=O)c1csc2c1CCCC2 10.6%, O=C(NCc1ccccc1)c1csc2c1CCCCC2 -0.06%, [O-]/C(=C(\C(=S)Nc1ccc(SC(F)F)cc1)[n+]1ccccc1)c1ccc(Cl)cc1Cl -10.3%, COc1cccc(OC)c1C(=O)Nc1nc(-c2ccccc2)cs1 -5.24%, CC(NC(=O)COc1ccccc1Cl)c1ccccc1 (centres undefined) -5.9%, CCn1c(SCC(=O)NNC(=O)c2ccc(OC)cc2)nnc1-c1ccco1 -0.44%, CC(=O)Nc1ccc(/C(N=Nc2ccccc2)=N/N=C(N)N)cc1 16.3%, Oc1ccc(/C=N\Nc2nncc(-c3ccccc3)n2)cc1 -5.32%, O=C1c2cc(Br)ccc2OC2C=CC=CC12 (centres undefined) -11.4%, COc1cccc(CNCCc2c[nH]c3ccccc23)c1OCc1ccc(F)cc1 1.44%, COc1cc(CNCCc2c[nH]c3ccccc23)ccc1OCc1ccc(F)cc1 12.4%, COc1ccc(C(=Cc2cc(OC)c(OC)cc2[N+](=O)[O-])C(=O)O)cc1 2.43%, CCOC(=O)c1cc2c(C)n(-c3ccc(OCC)cc3)c(C)c2ccc1=O 27.2%, O=C(O)C1Nc2c(C(F)(F)F)ccc(Cl)c2C2C=CCC12 (centres undefined) 24.9%, O=[N+]([O-])c1c(O)c(Cl)cc(Cl)c1Cl (tested in a mixture with another compound) -1.68%, O=C(O)C1Nc2c(Cl)cc(Cl)cc2C2C=CCC12 (centres undefined) 63.7%, Cc1noc(C)c1COC(=O)c1cnc(Cl)c(Cl)c1 3.39%, O=C(O)C12CC3CC(C1)CC(n1cnc(Cl)n1)(C3)C2 23.7%, Cc1nnc(Oc2ccccc2F)c2ccccc12 0.32%, Cc1cc(C)c(NC(=O)c2ccc(S(=O)(=O)N3CCOCC3)cc2)c(C)c1 -5.2%, Cc1cc(C)c2c(c1)C1C=CCC1C(c1ccc(S(=O)(=O)N3CCOCC3)cc1)N2 (centres undefined) 27.8% and -8.85%, Cc1ccc(CN2CC(C(=O)Nc3cccc(S(=O)(=O)N4CCCCC4)c3)CC2=O)cc1 (centres undefined) 14.4%, COc1ccc(/C=N/NC(=O)c2cc(-c3ccccc3OC)nc3ccccc23)cc1COC(C)=O -2.13%, COc1ccc(-c2cc(C(=O)N/N=C/c3ccc4c(c3)OCO4)c3ccccc3n2)c(OC)c1 -3.1%, CC(C)(C)c1cc(C(=O)Nc2ccccc2)ccn1 11.4%, Cc1ccccc1C(=O)O/N=C(\c1ccccc1)c1ccccn1 5.71%, O=C(O)c1ccc2c(c1)-c1cc(C(=O)O)ccc1S2(=O)=O -4.26%, Cc1ccn2cc(C34CC5CC(CC(C5)C3)C4)nc2c1 17%, Cc1nonc1-c1csc(N)n1 -6.95%, COc1cc(NC(=O)CSc2ccc(-c3ccco3)nn2)cc(OC)c1 0.78%, Cc1ccc(Sc2cc(NCCCO)c([N+](=O)[O-])c3nonc23)cc1 9.02%, CC(C)CCSc1cc(NCCO)c([N+](=O)[O-])c2nonc12 -1.66%, CCC(=O)OCCNc1cc(Sc2nccn2C)c2nonc2c1[N+](=O)[O-] -4.53%, CC(=O)OCCCNc1cc(Sc2ccc(C)cc2)c2nonc2c1[N+](=O)[O-] 15.4%, CN(CCO)c1cc(Sc2nc3ccccc3s2)c2nonc2c1[N+](=O)[O-] 1.28%, CCC(=O)OCCNc1cc(Sc2nc3ccccc3s2)c2nonc2c1[N+](=O)[O-] 5.25%, CCN(CC)c1cc(NCCO)c([N+](=O)[O-])c2nonc12 0.97%, CCC(=O)OCCNc1cc(SCCC(=O)OC)c2nonc2c1[N+](=O)[O-] 20%, CCCN1CCc2c(sc(NC(=O)CCS(=O)(=O)c3ccccc3)c2C(N)=O)C1 0.13%, CCOC(NC(=O)c1ccccc1)C(NC(=O)c1ccccc1)OCC (centres undefined) -1.18%, COc1ccccc1CC(O)CC1c2c(cc3c(c2OC)OCO3)CCN1C (centres undefined) -0.54%, CC(=O)c1cc(C)ccc1OC(=O)c1cccc2nc(C)oc12 3.65%, COC(=O)c1ccccc1N=Nc1c(C)n[nH]c1C -7.02%, COC(=O)CN1C(=O)C2(OCCCO2)c2cc(Br)ccc21 -2.05% and -8.37%, CN1CCN(C(=O)c2cc3c(C(F)(F)F)nn(C)c3s2)CC1 6.37%, O=C(COc1ccc(Cl)cc1Cl)N(Cc1ccco1)C1CCS(=O)(=O)C1 (centres undefined) -2.82%
